Experimental findings from PubChem BioAssay AID596 (National Center for Advancing Translational Sciences (NCATS), 2007) are described below.

Values joined by “and” are separate entries in the source; they are usually repeats but may differ in a detail not shown here. Identical values can stand only once. Screen size: about 71,000 compounds; about 1,400 (2%) were called active. Roughly 3% stayed inconclusive and do not appear here. The call rests on the fitted dose curve; in most records, active means well fitted curve in the direction sought with a large enough effect; inconclusive means small, poorly fitted or top-dose-only effect; inactive means no such curve, though single readings can be large or run the other way. Shown is part of a subset that was picked to be rich in actives. Some structures have more than one record in an assay (separate samples or runs), and their calls can disagree.
On the % scale 0 is the no-effect control and ±100 the full control effect; potency means the concentration at half of the fitted maximal effect.

Microtubule-associated protein tau (Homo sapiens), sequence (P10636 whole entry, looked up): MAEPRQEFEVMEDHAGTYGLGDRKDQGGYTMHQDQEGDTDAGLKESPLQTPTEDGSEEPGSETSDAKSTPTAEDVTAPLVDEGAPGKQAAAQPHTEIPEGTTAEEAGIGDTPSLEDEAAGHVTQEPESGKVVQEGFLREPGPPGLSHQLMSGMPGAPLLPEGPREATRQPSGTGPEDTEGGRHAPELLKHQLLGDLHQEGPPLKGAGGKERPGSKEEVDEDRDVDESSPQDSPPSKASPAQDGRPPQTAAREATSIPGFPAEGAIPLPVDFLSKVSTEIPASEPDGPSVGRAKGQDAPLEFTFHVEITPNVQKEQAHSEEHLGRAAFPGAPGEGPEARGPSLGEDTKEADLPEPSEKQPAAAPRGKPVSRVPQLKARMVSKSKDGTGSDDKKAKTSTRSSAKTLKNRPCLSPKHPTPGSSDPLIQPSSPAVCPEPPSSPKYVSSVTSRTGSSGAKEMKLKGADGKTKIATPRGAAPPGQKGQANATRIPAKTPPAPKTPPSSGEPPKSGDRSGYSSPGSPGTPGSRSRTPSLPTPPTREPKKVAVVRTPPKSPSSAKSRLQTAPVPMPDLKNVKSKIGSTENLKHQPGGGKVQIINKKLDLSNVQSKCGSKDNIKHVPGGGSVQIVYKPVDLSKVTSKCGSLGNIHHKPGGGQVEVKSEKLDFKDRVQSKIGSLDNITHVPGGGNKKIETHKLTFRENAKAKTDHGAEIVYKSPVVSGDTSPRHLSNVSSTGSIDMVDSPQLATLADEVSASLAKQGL

The target in this assay is Microtubule-associated protein tau (Homo sapiens) (UniProt P10636). The assay can be described thus: qHTS Assay for Tau Filament Binding.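 Further: actives lower thioflavin S fluorescence by blocking filaments or displacing dye.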 Conditions: recombinant tau filaments, thioflavin S fluorescence, 15 h; series mostly up to 57.1 µM; activity change, negative = inhibition: at the top concentration. The text has this:
NIH Molecular Libraries Screening Centers Network [MLSCN]
NIH Chemical Genomics Center [NCGC]
Assay Provider: Jeffrey A. Kuret, Ohio State University
Tau monomers form filaments in vitro in the presence of anionic detergents or fatty acids. The dye Thioflavine S (ThS) binds to tau filaments and upon binding, increases in fluorescence several fold. Small molecules that displace ThS binding or prevent filament binding are identified by a reduction in ThS fluorescence. This assay used histidine-tagged, recombinant human tau protein containing the products of exons 2, 3, and 10 that was provided by Jeff Kuret, Ohio State University. To form filaments, 1 uM tau was incubated with 30 uM sodium octadecylsulfate (ODS) in reagent buffer (10 uM thioflavine S, 5 mM 1,4-dithioerythreitol (DTT), 100 mM sodium chloride, 10 mM HEPES pH 7.4) for 15 hrs at 37 C.
NCGC Assay Protocol Summary:
Assay Steps. Two uL/well of 2 uM tau in reagent buffer (10 uM thioflavine S, 5 mM DTT, 100 mM sodium chloride, 10 mM HEPES pH 7.4) was dispensed into solid black 1536-well plates. Twenty-three nL compound was transferred to the assay plate after which 2 uL/well of 60 uM ODS in reagent buffer was dispensed for a final assay volume of 4 uL /well. Following 15 hours of incubation at 37 C, fluorescence was detected by an Envision (Perkin Elmer) using 450/8 nm excitation and 510/23 nm emission.
Keywords: NIH Roadmap, MLSCN, MLI, MLSMR, qHTS, NCGC, Alzheimer's disease, Neurofibrillary lesions, tau, tubulin assembly, microtubule stability, cytoskeletal integrity, fibrillization, thioflavin dyes, Amyloidgenic
On the technique in general: qHTS replaces the single test concentration by a dilution series.
As for `CC(C)CC(C)Nc1ccc(Nc2ccccc2)cc1` (stereo not given), the Potency was 15.8 µM (active).

As to `ClC(Cl)=C(Cl)C(Cl)=C(Cl)Cl`, the “activity change, negative = inhibition” value was -4.5% (inactive).

Take `O=C(Nc1cccc(F)c1)N1CC[C@@]2(CCCN(C(=O)Oc3ccccc3)C2)C1`: the “activity change, negative = inhibition” value is 4.7% (inactive).

In the case of `Cc1cc(-c2ccc(N)c(C)c2)ccc1N`, the “activity change, negative = inhibition” value is -17.3% (inactive).

As to `O=C1C2(Cl)C3(Cl)C4(Cl)C(Cl)(Cl)C5(Cl)C3(Cl)C1(Cl)C5(Cl)C24Cl` (stereo not given), the Potency entry was “inactive and 15.8 µM (active)”.

Consider `c1ccc(CN2CC[C@@]3(CCCNC3)C2)cc1`, for which the “activity change, negative = inhibition” value is 8.4% (inactive).

Turning to `CCNC[C@H](O)c1cccc(O)c1`, the activity change, negative = inhibition was 4.3% [at 25.6 µM] (inactive).

Take `ClCCBr`: the “activity change, negative = inhibition” value is -12.3% (inactive).

As to `CC(=O)c1c(O)c(C)c(O)c(Cc2c(O)c3c(c(C(=O)/C=C\c4ccccc4)c2O)OC(C)(C)C=C3)c1O`, the Potency was 15.8 µM (active) and 25.1 µM (active).

As for `c1ccc(N2CC[C@@]3(CCCNC3)C2)nc1`, the “activity change, negative = inhibition” value was 1.4% (inactive).

With `Fc1ccc(C(OCCN2CCN(C/C=C\c3ccccc3)CC2)c2ccc(F)cc2)cc1`, the Potency is 12.6 µM (active).

Turning to `Clc1ccccc1`, the “activity change, negative = inhibition” value is 60.1% (inactive).

For `CC(C)(Cc1c[nH]c2ccc(Cl)cc12)NCCOc1ccccc1OCC1CC1`, the “activity change, negative = inhibition” value was 49.6% (inactive).

`CCCCC#N`: the “activity change, negative = inhibition” value is 1.9% (inactive).

For the compound `CC(C)(C)C(O)(CCc1ccc(Cl)cc1)Cn1cncn1` (stereo not given), the “activity change, negative = inhibition” value was -11.7% [at 57.1 µM, filaments grown with octadecylsulfate alongside compound] (inactive).

`CC(Cl)Cl`: the “activity change, negative = inhibition” value was -2.3% (inactive).

In the case of `Nc1ccc(Cc2ccc(N)c(Cl)c2)cc1Cl`, the “activity change, negative = inhibition” value was -16.2% (inactive).

`CC[C@@](O)(C(=O)O)c1cc2n(c(=O)c1CO)Cc1cc3ccccc3nc1-2`: the “activity change, negative = inhibition” value is 6.4% [at 11.4 µM] (inactive).

For the compound `N#CCCCl`, the Potency result was “inactive”.

As for `Clc1cccc(Cl)c1Cl`, the “activity change, negative = inhibition” value is 2.2% (inactive).

Turning to `c1ccc2c(c1)[I+]c1ccccc1-2`, the Potency result is “inactive and 39.8 µM (active)”.

As to `C=CC#N`, the “activity change, negative = inhibition” value is -14.1% (inactive).

Consider `Nc1ccc([N+](=O)[O-])cc1`, for which the “activity change, negative = inhibition” value was 2.8% (inactive).

For the compound `CN1CCN(C(=O)O[C@@H]2c3nccnc3C(=O)N2c2ccc(Cl)cn2)CC1`, the Potency result was “inactive”.

On to `C[C@]12CC[C@H](O)C[C@@H]1CC[C@H]1[C@H]2CC[C@]2(C)C(=O)CC[C@@H]12`, for which the Potency entry is “inactive”.
